Compound activity as filed in PubChem.
HP1b binding inh = HTS for Inhibitors of HP1-beta Chromodomain Interactions with Methylated Histone Tails; 390,000 compounds, 0.56% hits; Potency, µM (series often up to 114 µM), inactives show top-dose activity change, negative = inhibition, most hits filed as inhibitors; Chromobox protein homolog 1 (Homo sapiens), P83916; AlphaScreen HP1-beta / biotin-H3K9me3 peptide binding; note: nearly all actives have a fitted effect of over 70% in size
Target sequence (P83916 whole entry, looked up): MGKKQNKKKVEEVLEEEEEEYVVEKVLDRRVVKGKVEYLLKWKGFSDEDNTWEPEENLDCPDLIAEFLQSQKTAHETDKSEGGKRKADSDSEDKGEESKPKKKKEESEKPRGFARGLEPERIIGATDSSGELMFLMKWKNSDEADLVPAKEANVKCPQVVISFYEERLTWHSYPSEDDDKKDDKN
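AlphaScreen: HP1-beta (50 nM) preformed 30 min with biotin-H3(1-18)K9me3 peptide (50 nM) in PBS pH 7.4, 0.01% Tween-20. Compound added for 30 min at RT, then streptavidin donor/nickel chelate acceptor beads (10 ug/mL) for 30 min.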
BAZ2B inh = qHTS Assay for Inhibitors of BAZ2B. Bromodomain adjacent to zinc finger domain protein 2B (Homo sapiens), Q9UIF8. AlphaScreen BAZ2B-H3K14Ac peptide displacement. Potency, µM (highest dose often 114 µM), inactives show at the top dose activity change, negative = inhibition, usual class: inhibitors. 360,000 compounds, 4.4% hits; note: % is set by controls: 0 for no effect and ±100 for the full control effect; nearly all actives have a fitted effect of over 60% in size
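AlphaScreen luminescence quantifies BAZ2B engagement of H3K14Ac peptide; the protein and biotinylated peptide are both at 50 nM final, buffer PBS pH 7.4 with 0.01% Tween-20, all steps at room temperature.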
Sfp PPTase inh = qHTS Assay for Inhibitors of Bacillus subtilis Sfp phosphopantetheinyl transferase (PPTase); 4'-phosphopantetheinyl transferase ffp (Bacillus subtilis), Q9F4F7; Biochemical Sfp PPTase activity, qHTS; Potency, µM, inactives show largest response in the series, negative = inhibition, actives largely listed as inhibitors; 310,000 compounds, 3.5% hits;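 note: the enzyme is Sfp with the accession as filed and its product quenches rhodamine fluorescence; 0% = enzyme reaction without inhibitor and -100% = no enzyme wells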
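Sfp 15 nM + cpd, 15 min RT; start w/ rhodamine-CoA 5 uM, BHQ-2-YbbR 12.5 uM (final); 50 mM Hepes pH 7.6, 10 mM MgCl2, 0.01% NP-40, 0.01% BSA; read 525/598 nm at 0 and 30 min.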
JMJD2A Tudor = qHTS Assay for Inhibitors of JMJD2A-Tudor Domain; 390,000 compounds, 4.4% hits; Lysine-specific demethylase 4A (Homo sapiens), O75164; AlphaScreen JMJD2A-Tudor / H3K4me3 peptide binding; Potency, µM (top dose mostly 114 µM), for the others: top-dose activity change, negative = inhibition, hits mostly inhibitors; AID 504339, 2011; note: % is set by controls: 0 for no effect and ±100 for the full control effect; nearly all actives have a fitted effect of over 50% in size
G9a inh = qHTS Assay for Inhibitors of Histone Lysine Methyltransferase G9a. AID 504332, 2011. G9a H3K9 monomethylation, AlphaScreen, 2 h. 350,000 compounds, 8.8% hits. Potency, µM (top dose mostly 102 µM), inactives show at the highest dose activity, negative = inhibition, actives largely listed as inhibitors; note: % is set by controls: 0 for no effect and ±100 for the full control effect; nearly all actives have a fitted effect of over 75% in size
Target sequence (Q96KQ7 913-1193 limits assumed): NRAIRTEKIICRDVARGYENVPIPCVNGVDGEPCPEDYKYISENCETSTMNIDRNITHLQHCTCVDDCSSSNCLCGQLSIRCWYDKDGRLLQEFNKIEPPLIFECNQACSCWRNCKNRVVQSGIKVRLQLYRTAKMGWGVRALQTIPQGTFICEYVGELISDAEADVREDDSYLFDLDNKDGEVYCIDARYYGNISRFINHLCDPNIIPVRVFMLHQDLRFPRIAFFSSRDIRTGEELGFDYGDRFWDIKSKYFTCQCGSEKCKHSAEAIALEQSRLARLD
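AlphaScreen read-out: biotin-H3K9 peptide (500 nM) methylation by 20 nM enzyme with 20 uM SAM, 2 h at room temperature after 15 min compound preincubation; anti-monomethyl H3K9 antibody plus donor/acceptor beads, 10 min dark.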
L3MBTL1 inh = qHTS Assay for the Inhibitors of L3MBTL1. Lethal(3)malignant brain tumor-like protein 1 (Homo sapiens), Q9Y468. Potency, µM (top dose mostly 57.1 µM), without a hit: top-dose activity, negative = inhibition, hits mostly inhibitors. 230,000 compounds, 0.66% hits. AlphaScreen L3MBTL1–H3K9me1 peptide binding; note: % is set by controls: 0 for no effect and ±100 for the full control effect; nearly all actives have a fitted effect of over 60% in size
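First, the protein-peptide complex forms for 30 min at room temperature (L3MBTL1 50 nM, biotinylated H3K9me1 peptide 75 nM). Next, compounds are pin-transferred and incubated 30 min. Finally, AlphaScreen beads are added and read after 30 min.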
Numbers without * were called inactive; u = inconclusive; x = no result given; ! = a repeat was not active; [ ] = remark or other dose. Only some compounds are listed: those with a hit (about 12% of all), similar ones and a draw of the others. Calls come from the whole dose curve; as a rule, active = well fitted curve in the direction sought with a large enough effect; inconclusive = small, poorly fitted or top-dose-only effect, or another doubt; inactive = no such curve, though single readings can be large; an effect the other way counts as inactive or inconclusive. Potency is the fitted concentration of half-maximal effect.

SMILES	HP1b binding inh	BAZ2B inh	Sfp PPTase inh	JMJD2A Tudor	G9a inh	L3MBTL1 inh
COCCn1c(C)cc(C2=NNC(=NC3CC3)SC2)c1C	7%	u	50µM*	-26%	40µM*	x
Clc1ccc(-c2nc3sccn3c2/C=N/OCc2ccc(Cl)c(Cl)c2)cc1	x	x	-12%	x	26%[59 µM]	x
O=S(=O)(c1ccc(Cl)cc1)c1nc(-c2ccccc2F)oc1NCCCN1CCOCC1	-16%	u	-14%	u	79µM*	x
CC(C)N=C1NN=C(c2cccs2)CS1	-12%	-14%	-21%	-7%[57.1 µM]	20µM*	x
N#CCCn1c(=O)c(-c2cccs2)nc2cnc(Oc3ccccc3)nc21	x	x	4%	x	16%[12.7 µM]	x
COCCN=c1scc(-c2cccs2)n1/N=C(\C)c1ccco1	u	10µM*	-1%	50µM*	32µM*	u
CCN1CCN(c2oc(-c3ccc(COc4ccccc4C)o3)nc2C#N)CC1	u	11%	x	50µM*	5%[59 µM]	x
CCOc1ccc(CNC(=O)c2cccn2-c2nnc(N3CCCCC3)s2)cc1OC	27%	u	x	-26%	-2%[59 µM]	x
CC(C)(C)OC(=O)N1CCC(c2c(C(=O)NCc3ccco3)cnn2-c2ccccc2Cl)CC1	20%	-1%[57.1 µM]	x	-27%	u	x
Cc1ccc(S(=O)(=O)N2CCCC2C(=O)Nc2ccc(Br)cc2)cc1 (stereo not given)	64%	7%	x	0%	17%[59 µM]	x
CCOc1ccc(Br)cc1S(=O)(=O)Nc1cccc(-c2ccc(OC)nn2)c1	8%[57 µM]	-11%	x	-19%	3%[59 µM]	x
Cc1ccc(CSc2nc(=O)c3c(C)cc(C)nc3n2C2CC2)cc1	38%[57 µM]	18%	x	-17%	4%[59 µM]	x
Oc1ccc(C(=S)N2CCN(c3cccc(Cl)c3)CC2)cc1	u	40µM*	16µM*	56µM*	5µM*	-26%
O=C(OCC12CC3CC(CC(C3)C1)C2)c1ccc(NCc2cc(O)ccc2O)cc1	16µM*	x	x	50µM*	x	x
COc1ccc(C2CC(=O)Oc3ccc(OC)cc32)cc1 (stereo not given)	46%	x	x	-3%	x	-10%
Cc1ccc(-c2csc3nnc(SCC(=O)Nc4nsc(-c5ccccc5)n4)n23)cc1	9%	-6%	-2%	-12%	-2%[59 µM]	x
CCNc1ncc2nc(C)c(=O)n(Cc3ccc(F)cc3)c2n1	x	x	-27%	x	14%[0.501 µM]	x
C=CCNC(=S)Nc1sc2c(c1C(N)=O)CCCC2	u	-38%	50µM*	-34%	18µM*	-18%
O=C(CCS(=O)(=O)c1ccccc1)N(CCCN1CCOCC1)c1nc2c(F)cccc2s1	35%	u	x	-11%	14µM*	-8%
Cc1ccc(OCCNC(=O)/C=C/c2ccco2)cc1C	3%	-32%	10µM*	-22%	x	-21%
O=S(=O)(Nc1ccccc1Cl)c1ccc2[nH]c(=S)oc2c1	14%	u	2%	-18%	7.1µM*	x
COc1ccc(OCc2nc(C#N)c(N3CCN(c4ccc(OC)cc4)CC3)o2)cc1	-7%	u	3%	u	11µM*	-22%
Cc1ccc(-n2ccnc(NCc3ccccc3)c2=O)cc1C	-16%	u	x	-17%	u	x
O=C(COC(=O)/C=C/c1ccco1)Nc1cccc([N+](=O)[O-])c1	7%	u	32µM*	-28%	u	u
CCN(CC(=O)Nc1ccc(N2CCOCC2)cc1)Cc1nc2ccccc2c(=O)[nH]1	43%	-13%[57.1 µM]	u	-26%	-50%	-1%
c1ccc(CNc2nc(-c3ccc4c(c3)OCO4)nc3ccccc23)cc1	x	x	4%	x	10%[0.501 µM]	x
